From PubChem BioAssay AID2284366 (EPA ToxCast)
Results filed as inconclusive are left out. Activity calls are given as the source filed them. Rule for the calls: active = hit-call score of the fitted dose curve at least 0.9, where 1 is the maximum; inconclusive = response in the unintended direction; inactive = score below 0.9.

These compounds were tested on zebrafish Peroxisome Proliferator-activated Receptor gamma (PPARg), gene 557037 (assay: ATG_zfPPARg_EcoTox2: Attagene TRANS-FACTORIAL EcoTox-2 HepG2 Assay for zebrafish Peroxisome Proliferator-activated Receptor gamma (PPARg)).
Description: ATG_EcoTox2 is a cell-based, multiplexed assay created by modifying the existing Attagene TRANS-FACTORIAL system to include a panel of nuclear receptors from some or all the following species: human (Homo sapiens), african clawed frog (Xenopus laevis), rainbow trout (Oncorhynchus mykiss), japanese medaka (Oryzias latipes), and zebrafish (Danio rerio). The ECOTOX2-FACTORIAL format uses HepG2, a human liver cell line, with measurements taken at 24 hours after chemical dosing in a 24-well plate. ATG_zfPPARg_EcoTox2 is one of 29 assay components calculated in the ATG_EcoTox2 assay. It is designed to make measurements of mRNA induction, a form of inducible reporter, as detected with fluorescence intensity signals by Reverse transcription polymerase chain reaction (RT-PCR) and Capillary electrophoresis technology.The assay endpoint ATG_zfPPARg_EcoTox2 was analyzed in the positive analysis fitting direction relative to DMSO as the negative control and baseline of activity. Using a type of inducible reporter, measures of mRNA for gain-of-signal activity can be used to understand the reporter gene at the transcription factor-level as they relate to the gene PPARg. Furthermore, this assay endpoint can be referred to as a primary readout, because this assay has produced multiple assay endpoints where this one serves a reporter gene function. To generalize the intended target to other relatable targets, this assay endpoint is annotated to the nuclear receptor intended target family, where the subfamily is non-steroidal.
Human liver HepG2 cells are transiently transfected with multiple reporter transcription units (MRTUs) in 6-well plates using FuGene 6 reagent (Roche; 3 ml FuGene/1 mg DNA). The MRTU constructs are regulated by a cis-regulating element (promoter). Each RTU expresses a GAL4-UAS that regulates the transcription of a nearby target reporter gene sequence. A major difference between the CIS and TRANS system is that in CIS activities of endogenous TFs are measured, whereas the TRANS assay evaluates changes in activities of exogenous, chimeric NR-Gal4 proteins. […] At the end of 24 hour incubation, total RNA was isolated using TriZol reagent (Invitrogen). The isolated RNA is then reverse-transcribed using oligo(dT) primer and Mo-MLV reverse transcriptase (Invitrogen) with DNAse I (Ambion) treatment for 30 min. The one-tenth of the produced cDNA was amplified by PCR using Taq DNA polymerase (Invitrogen) and two reporter sequence-specific primers. The PCR products were fluorescently labeled by primer extension with 6-arboxyfluorescein (6-FAM) 5'-labeled reporter sequence-specific primer (2 min at 95 C, 20 s at 68 C and 10 min at 72 C) and these products were digested with 5U of HpaI (New England Biolabs) for 2h at 37 C. The fragments were purified using Qiaquick PCR columns (Qiagen), analyzed on an ABI 3130xL genetic analyzer (Applied Biosystems) with peak positions identified by using a set of X-rhodamine (ROX)-labeled MapMarker1000 molecular weight standards (BioVentures). The raw capillary electrophoresis data was processed using Attagraph software (Attagene).
With CCCCOCN(C(=O)CCl)c1c(CC)cccc1CC the outcome was “inactive”. O=S(=O)(O)C(F)(F)C(F)(F)C(F)(F)C(F)(F)C(F)(F)C(F)(F)F was tested, and the outcome was “inactive”. In the case of [Cl][Sn]([c]1ccccc1)([c]1ccccc1)[c]1ccccc1, the outcome is reported as “inactive”. O=P(Oc1ccccc1)(Oc1ccccc1)Oc1ccccc1 was tested, and the AC50 was 13.2 µM (active). In the case of O=C(O)C(F)(F)C(F)(F)C(F)(F)C(F)(F)C(F)(F)C(F)(F)C(F)(F)F, the outcome is reported as “inactive”.
